Screens from PubChem BioAssay.
In the library only some 1.2% were active in any assay of this set; here they are far more common.
BCLXL inh = inhibitors of human Bcl-xL; inhibition, % at 10.9 µM; AID 2129; actives 0.7% (n = 320,000); GST-Bcl-xL / FITC-Bim BH3 peptide fluorescence polarization; Q07817;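 active means inhibition above the mean of all tested compounds plus 3 SD, cutoff set per campaign, cut at about 30% in these data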;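 further: inhibitors lower millipolarization by displacing the labeled peptide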
Target sequence (Q07817 whole entry, looked up): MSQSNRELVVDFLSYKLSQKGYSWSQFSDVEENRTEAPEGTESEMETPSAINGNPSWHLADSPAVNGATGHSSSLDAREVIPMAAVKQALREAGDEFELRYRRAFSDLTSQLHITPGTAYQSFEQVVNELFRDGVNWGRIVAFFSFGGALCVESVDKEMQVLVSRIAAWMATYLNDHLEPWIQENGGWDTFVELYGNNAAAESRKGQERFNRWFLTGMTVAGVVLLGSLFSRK
cardiac RTF act = cardiac RTF calcium sensitization; P19429+P45379; IANBD-labeled TnC RTF fluorescence at EC20 calcium; 0% EC20 calcium, 100% full calcium; activation, % at 7.2 µM; actives 0.24% (n = 340,000); AID 493008;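 active means activation above the mean over all tested compounds plus 3 SD, cut at about 30% in these data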;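 further: rise in fluorescence read as greater calcium sensitivity of cardiac thin filaments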
E coli Lon inh = E. coli protease La inhibition; P0A9M0; purified E. coli Lon protease, fluorescence polarization; inhibition, % at 7.94 µM; actives 0.42% (n = 360,000); in the data active means inhibition above about 13%, passing the limit was not always enough
GLD-1 RNA inh = GLD-1-TGE RNA interaction inhibition (C. elegans) | Q17339 | purified GLD-1 + fluorescein TGE RNA, fluorescence polarization | inhibition, % at 5.96 µM | actives 0.44% (n = 320,000) | AID 2280;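 active means percent inhibition above a per-plate cutoff, the plate mean of test compounds plus 3 SD, cut at about 30% in these data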
Target sequence (Q17339 whole entry, looked up): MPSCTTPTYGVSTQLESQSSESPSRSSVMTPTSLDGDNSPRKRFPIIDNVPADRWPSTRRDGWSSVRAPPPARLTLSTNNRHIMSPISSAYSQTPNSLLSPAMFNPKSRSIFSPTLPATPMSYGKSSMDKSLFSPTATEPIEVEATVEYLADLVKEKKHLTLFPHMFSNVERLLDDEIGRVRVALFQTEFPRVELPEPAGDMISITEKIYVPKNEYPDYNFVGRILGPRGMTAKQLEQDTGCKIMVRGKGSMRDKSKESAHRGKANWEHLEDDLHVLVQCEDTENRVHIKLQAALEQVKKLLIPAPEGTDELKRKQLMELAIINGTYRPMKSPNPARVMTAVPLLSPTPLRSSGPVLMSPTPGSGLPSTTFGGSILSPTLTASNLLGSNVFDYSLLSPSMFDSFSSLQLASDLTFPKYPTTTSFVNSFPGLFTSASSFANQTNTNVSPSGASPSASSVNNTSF
Cardiac RTF inh = cardiac RTF calcium desensitization; IANBD-labeled cardiac RTF, Ca2+ fluorescence; actives 0.12% (n = 340,000); inhibition, % at 7.15 µM;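 active means inhibition above the mean inhibition of all tested compounds plus 3 SD, cut at about 17% in these data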;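 further: assay run at fixed EC70 calcium of 1.6 mM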
Large screens that a line does not name were inactive.

O=C(Cn1cncc1-c1ccc([N+](=O)[O-])cc1)Nc1ccccc1F	GLD-1 RNA inh 33
COCCCn1c(=N)c(C(N)=S)cc2c(=O)n3cccc(C)c3nc21	BCLXL inh 33.7
Cc1ccccc1NS(=O)(=O)c1ccc(-c2ccc(=O)[nH]n2)o1	none
CC(=O)[C@@H]1[C@@H]2C(=O)N(Cc3ccccc3)C(=O)[C@@H]2C2c3ccccc3C=CN21 (stereo not given in full)	BCLXL inh 46.4, GLD-1 RNA inh 38.5
Cc1c(N2C(=O)C(=O)/C(=C(/O)c3ccccc3)C2c2ccc(F)cc2)c(=O)n(-c2ccccc2)n1C (stereo not given)	none
CCCN(CCC)C(=O)c1ccc2c(c1)N(CC)C(=O)c1ccccc1S2(=O)=O	BCLXL inh 116.8, GLD-1 RNA inh 71.9
Cn1nc(C(=O)NCc2ccco2)c2ccccc2c1=O	none
CN(C)c1ccc(/C=C2/C[N+](C)(C)C/C(=C/c3ccc(N(C)C)cc3)C2=O)cc1	none (no result: BCLXL inh, GLD-1 RNA inh)
CC(=O)Oc1ccc(C2OC(=O)c3ccccc3N2C(C)=O)cc1 (stereo not given)	none
COCCNC(=O)c1c(N)sc2c1CCCC2	none (no result: cardiac RTF act, E coli Lon inh, Cardiac RTF inh)
CCOC(=O)CSc1nnc(-c2c[nH]c3ccccc23)n1CC	none
COc1ccc(NC(=O)/C(C#N)=C/c2ccc(Br)o2)cc1	none
O=C(c1ccco1)N1CCN(CCCCN2C(=O)c3ccccc3C2=O)CC1	none
Oc1cccc2cc3cccc(O)c3c(O)c12	BCLXL inh 43.1
Cc1ccc(C(=O)OC(C)C(=O)NCc2ccc3c(c2)OCO3)cc1S(=O)(=O)N1CCOCC1 (stereo not given)	none (no result: BCLXL inh, GLD-1 RNA inh)
COc1ccc(/C=N/NC(=O)c2ccc(NS(=O)(=O)c3cccs3)cc2)cc1	none
CCOCCCn1c(=NC(=O)c2cccnc2)c(C(=O)OCC)cc2c(=O)n3ccccc3nc21	none
CN1c2ccsc2C(O)=C(C(=O)Nc2ccccc2)S1(=O)=O	none
Cn1c(-c2ccccc2)cnc1SCC(N)=O	none
CC1(C(=O)N2CCN(c3ccccc3)CC2)CC1(Cl)Cl (stereo not given)	none
N#C/C(=C/c1ccc(N2CCCCC2)o1)C(=O)Nc1ccc(Cl)cc1	cardiac RTF act 41
O=C(c1coc(=O)c(Br)c1)N1CCC(C(O)(c2ccccc2)c2ccccc2)CC1	none
CN1CCN(c2ccc([N+](=O)[O-])cc2C(=O)c2ccc(Br)cc2)CC1	none
CCOCCCNC(=O)/C(C#N)=C/c1ccc(-c2ccc(S(=O)(=O)N3CCOCC3)cc2)o1	none
Cc1nn(-c2ccccc2)c2c1C(c1ccc([N+](=O)[O-])cc1)N1C(=N2)C(=O)Nc2ccccc21 (stereo not given)	none
CC(=O)Nc1ccc(OCc2cccc3ccccc23)cc1	none
O=C(NCc1ccco1)c1cccc2c1C(=O)c1ccc(N3CCCC3)cc1S2(=O)=O	GLD-1 RNA inh 31 (no result: BCLXL inh)
COc1ccc(N2CCN(S(=O)(=O)c3c[nH]c(=O)[nH]c3=O)CC2)cc1	none
CC(=O)N1c2ccc(S(=O)(=O)NCCC(=O)Nc3ccc(C)cn3)cc2CC1C (stereo not given)	none
COc1cc(OC)c(OC)cc1/C=C/C(=O)c1ccc(NS(=O)(=O)c2ccc(C)cc2)cc1	cardiac RTF act 35
NC(=O)c1c(N)sc2c1CCC2	none (no result: BCLXL inh, GLD-1 RNA inh)
CCCN1C(=O)S/C(=C\c2ccc(N3CCOCC3)o2)C1=O	cardiac RTF act 171
CC1(OC(=O)C2CCCC2)C(=O)C=C2C=C(c3ccsc3)OC=C2C1=O (stereo not given)	none
Brc1cccc(OCCn2ccnc2)c1	none
CCCCCCC(C)n1[nH]c(=O)c2c(C)cc(=O)[nH]c21 (stereo not given)	none
CCCCOc1ccc2c(c1)/C(=C(\C(Cl)=C(Cl)Cl)[N+](=O)[O-])N2	BCLXL inh 101.1, GLD-1 RNA inh 63.2
O=C(c1ccc(F)cc1)[C@@H]1[C@@H](C(=O)c2ccccc2)[C@@]2(C(=O)Nc3ccccc32)[C@H]2c3ccccc3C=CN12	GLD-1 RNA inh 34 (no result: cardiac RTF act, E coli Lon inh, Cardiac RTF inh)
Oc1sc(C=Nc2ccc(F)cc2)c2ccccc12	none
COc1ccc(S(=O)(=O)N(C)CC(=O)Nc2ccc3c(c2)OCCO3)cc1	none
NC(=O)c1c(N)sc2c1CCCCC2	cardiac RTF act 30
O=c1oc2c(O)c(O)cc3c(=O)oc4c(O)c(O)cc1c4c23	BCLXL inh 74.1, Cardiac RTF inh 101.7
CNC(=O)c1c(N)sc2c1CCCCC2	BCLXL inh 56, GLD-1 RNA inh 36 (no result: cardiac RTF act, E coli Lon inh, Cardiac RTF inh)
O=C(N/N=C/c1ccc(O)c(O)c1O)/C(=C/c1ccc([N+](=O)[O-])cc1)NC(=O)c1ccccc1	E coli Lon inh 27
O=C(/C=C/c1ccco1)NC(=S)Nc1ccc(C(=O)O)cc1	BCLXL inh 34.4
CC(C)c1cc[n+](-c2nc([O-])sc2C=O)cc1	BCLXL inh 42
Cn1ncc(N=Cc2c(O)ccc3ccccc23)c1C(=O)Nc1cccc(Cl)c1	BCLXL inh 31, cardiac RTF act 43
COc1cc(/C=C/C(=O)CC(=O)/C=C/c2ccc(O)c(OC)c2)ccc1O	cardiac RTF act 56.9
Cc1ccc2nc3c(cc(C(N)=S)c(=N)n3CCCOC(C)C)c(=O)n2c1	BCLXL inh 38.7
O=c1[nH]c2ccccc2nc1/C=C(\O)c1cccs1	BCLXL inh 81, cardiac RTF act 61
COC(=O)c1cc2n3ccccc3c(C)c(-c3ccccc3)c-2c1C(=O)OC	BCLXL inh 110, GLD-1 RNA inh 86
CC(Oc1ccc(Cl)cc1Cl)C(=O)Nc1ccc2oc(-c3ccncc3)nc2c1 (stereo not given)	none
c1ccc2c(c1)CCCN2Cc1nnnn1C1CCCC1	BCLXL inh 103.5, GLD-1 RNA inh 53.0
O=C(Oc1ccc(=O)n(-c2ccccc2)n1)c1ccc(Cl)cc1	none
C=CCn1c(C)c(/C=C/c2cc[n+](C)cc2)c2ccccc21	cardiac RTF act 114.2, GLD-1 RNA inh 74.2
COc1ccc(CCNC(=O)c2ccc(NC(=O)CC3SC(N4CCCCC4)=NC3=O)cc2)cc1 (stereo not given)	none (no result: BCLXL inh, GLD-1 RNA inh)
CC1CCC/C(=C\Nc2ccc(O)cc2)C1=O (stereo not given)	none
CCN(CC)c1ccc(NS(=O)(=O)c2ccc(-c3ccc(=O)[nH]n3)o2)c(C)c1	BCLXL inh 32
C=CCn1c2ccccc2c2nnc(SCC(=O)OC)nc21	none (no result: BCLXL inh, cardiac RTF act, GLD-1 RNA inh, Cardiac RTF inh)
CN1CCS/C1=C/C=C1/SC(=S)N(Cc2ccccc2)C1=O	cardiac RTF act 96
N/C(=N\c1nc2c(c(=O)[nH]1)CCC2)Nc1ccccc1C(F)(F)F	Cardiac RTF inh 17
Cc1ccc(NC(=O)c2sc3nc4c(c(-c5ccco5)c3c2N)CCC4)cc1	GLD-1 RNA inh 64
COc1cccc2c1-c1c(O)cccc1C2=O	BCLXL inh 43
COC(=O)CCCC1=CC2=CC(=O)C(C)(OC(=O)C3CCCC3)C(=O)C2=CO1 (stereo not given)	BCLXL inh 45, GLD-1 RNA inh 48 (no result: E coli Lon inh)
COc1cc(/C=C(\C#N)c2nc3ccc(C)cc3[nH]2)c([N+](=O)[O-])cc1OC	none
